Source: PubChem BioAssay
For some of these results: Measured potencies and affinities stand elsewhere. Activity calls are given as the source filed them. Unless noted, no rule for the calls is given here.

Tests used:
[1] = antimalarial activity against Dd2 strain (AID 2302;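 active = growth inhibition above 50% at the single 2 µM test dose, taken to imply half-maximal potency below 2 µM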;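 also: 0% = DMSO untreated growth and 100% = chloroquine plus artemisinin killed control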); conditions: P. falciparum Dd2 in RBCs, LDH growth readout, 72 h; at 2 µM; active compounds read high
[2] = HepG2 cytotoxicity, primary screen, cytotoxicity control for P. falciparum antimalarial project, cell-based, ATP luminescence (AID 2303;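 active = inhibition above 50%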;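 also: 0% = DMSO wells and 100% = digitonin-killed cells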); conditions: HepG2 viability, 24-48 h, at 10 µM, active compounds read high
[3] = target: L-lactate dehydrogenase (Plasmodium falciparum (isolate CDC / Honduras)) (UniProt Q27743); assay: PfLDH activity inhibition – cell lysate, 3D7 strain, counter-screen for P. falciparum growth inhibition project (AID 2304);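 also: 0% = vehicle and 100% = reference inhibitor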; conditions: P. falciparum 3D7 crude extract, LDH APAD/NBT absorbance; at 2 µM; active compounds read high
[4] = inhibition of 3D7 malaria parasite growth – strain 3D7 (AID 2306);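 also: 0% = DMSO wells and 100% = chloroquine plus artemisinin control wells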; conditions: P. falciparum 3D7 erythrocytic growth, LDH absorbance, 72 h; at 2 µM; active compounds read high
[5] = target: Calcium-dependent protein kinase 1 (Plasmodium falciparum (isolate 3D7)) (UniProt P62344); assay: PfCDPK1 kinase inhibitors, biochemical, TCAMS library (AID 1159585; cut-off not given, nearly all actives have IC50 up to about 0.98 µM;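 also: inhibitors leave more ATP so luminescence rises with inhibition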); conditions: recombinant PfCDPK1, Kinase-Glo ATP depletion luminescence
[6] = target: Plasmodium falciparum protein kinase 6 (PK6, PF3D7_1337100) (UniProt Q8IDW1); assay: PfPK6 kinase inhibitors, biochemical, TCAMS library (AID 1159586); conditions: recombinant PfPK6, Kinase-Glo ATP depletion luminescence
[7] = target: Protein kinase 7 (PK7), Plasmodium falciparum 3D7 (PF3D7_0213400) (UniProt Q7YTF7); assay: inhibition of Plasmodium PK7 catalytic activity – biochemical, TCAMS antimalarial set, Kinase-Glo luminescence (AID 1159587); conditions: recombinant PfPK7, Kinase-Glo ATP depletion luminescence
[8] = target: Calcium-dependent protein kinase 4 (Plasmodium falciparum (isolate 3D7)) (UniProt Q8IBS5); assay: PfCDPK4 kinase inhibitors, biochemical, TCAMS library (AID 1159588; cut-off not given, nearly all actives have IC50 up to about 0.91 µM); conditions: recombinant PfCDPK4, Kinase-Glo ATP depletion luminescence
Sequence of Calcium-dependent protein kinase 4 (Plasmodium falciparum (isolate 3D7)) (Q8IBS5 whole entry, looked up): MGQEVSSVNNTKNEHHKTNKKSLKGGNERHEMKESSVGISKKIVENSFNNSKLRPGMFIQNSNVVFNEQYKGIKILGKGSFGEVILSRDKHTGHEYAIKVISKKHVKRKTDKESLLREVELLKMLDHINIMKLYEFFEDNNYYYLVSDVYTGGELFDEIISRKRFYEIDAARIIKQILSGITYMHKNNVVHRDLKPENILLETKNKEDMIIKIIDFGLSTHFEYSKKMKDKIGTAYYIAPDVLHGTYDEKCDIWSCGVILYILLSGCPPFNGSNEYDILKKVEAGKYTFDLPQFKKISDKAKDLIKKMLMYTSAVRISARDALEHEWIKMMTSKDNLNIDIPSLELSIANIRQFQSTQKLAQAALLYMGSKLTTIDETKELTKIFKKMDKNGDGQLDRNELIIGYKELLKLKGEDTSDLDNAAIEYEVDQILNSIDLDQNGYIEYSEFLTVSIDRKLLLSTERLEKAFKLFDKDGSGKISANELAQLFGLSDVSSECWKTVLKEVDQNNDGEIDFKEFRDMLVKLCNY

Sequence of Protein kinase 7 (PK7), Plasmodium falciparum 3D7 (PF3D7_0213400) (Q7YTF7 1-343): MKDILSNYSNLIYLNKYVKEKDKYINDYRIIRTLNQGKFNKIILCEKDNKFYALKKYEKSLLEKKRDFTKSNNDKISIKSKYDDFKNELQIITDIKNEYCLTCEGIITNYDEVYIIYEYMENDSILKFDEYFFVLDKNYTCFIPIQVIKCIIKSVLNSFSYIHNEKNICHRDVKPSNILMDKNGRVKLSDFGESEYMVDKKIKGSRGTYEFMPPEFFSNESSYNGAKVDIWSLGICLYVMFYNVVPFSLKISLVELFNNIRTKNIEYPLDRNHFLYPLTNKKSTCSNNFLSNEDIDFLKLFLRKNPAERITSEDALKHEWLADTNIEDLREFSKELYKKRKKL
Sequence of L-lactate dehydrogenase (Plasmodium falciparum (isolate CDC / Honduras)) (Q27743 whole entry, looked up): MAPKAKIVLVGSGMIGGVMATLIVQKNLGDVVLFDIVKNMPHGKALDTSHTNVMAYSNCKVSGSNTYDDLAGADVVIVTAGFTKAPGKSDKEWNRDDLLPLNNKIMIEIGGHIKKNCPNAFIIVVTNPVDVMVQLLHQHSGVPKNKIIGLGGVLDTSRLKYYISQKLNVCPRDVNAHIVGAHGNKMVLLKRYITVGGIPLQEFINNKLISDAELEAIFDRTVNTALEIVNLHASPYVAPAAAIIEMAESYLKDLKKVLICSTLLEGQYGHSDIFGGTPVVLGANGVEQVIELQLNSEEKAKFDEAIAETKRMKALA
Sequence of Plasmodium falciparum protein kinase 6 (PK6, PF3D7_1337100) (Q8IDW1 1-305): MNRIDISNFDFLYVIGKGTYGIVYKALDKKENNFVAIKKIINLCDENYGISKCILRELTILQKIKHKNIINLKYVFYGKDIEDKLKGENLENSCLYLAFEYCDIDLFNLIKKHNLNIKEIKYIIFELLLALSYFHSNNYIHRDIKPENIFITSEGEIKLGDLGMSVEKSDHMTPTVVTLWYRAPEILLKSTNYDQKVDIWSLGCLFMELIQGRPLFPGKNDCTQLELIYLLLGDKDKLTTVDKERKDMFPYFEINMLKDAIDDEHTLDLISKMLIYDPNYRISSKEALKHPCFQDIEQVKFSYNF
Sequence of Calcium-dependent protein kinase 1 (Plasmodium falciparum (isolate 3D7)) (P62344 whole entry, looked up): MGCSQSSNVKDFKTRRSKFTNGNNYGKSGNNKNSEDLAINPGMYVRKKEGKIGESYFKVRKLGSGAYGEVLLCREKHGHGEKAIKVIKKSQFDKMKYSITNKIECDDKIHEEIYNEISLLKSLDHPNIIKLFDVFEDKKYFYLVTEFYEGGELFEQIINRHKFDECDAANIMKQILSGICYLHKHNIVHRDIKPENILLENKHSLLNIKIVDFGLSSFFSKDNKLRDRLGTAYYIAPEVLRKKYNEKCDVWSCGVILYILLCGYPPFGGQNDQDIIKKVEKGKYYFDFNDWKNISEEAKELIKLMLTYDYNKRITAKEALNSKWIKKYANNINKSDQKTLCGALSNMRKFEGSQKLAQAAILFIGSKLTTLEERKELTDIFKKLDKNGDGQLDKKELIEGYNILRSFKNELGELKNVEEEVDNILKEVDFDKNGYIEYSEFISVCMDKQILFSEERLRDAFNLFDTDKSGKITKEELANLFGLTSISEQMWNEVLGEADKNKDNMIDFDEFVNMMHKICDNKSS

CCOC(=O)c1ccc(N2CCN(c3cc(C)ccc3C)CC2)c(NC(=O)Nc2ccc(Cl)c(Cl)c2)c1
inactive: growth inhibition [1] 42% | inhibition [2] 7% | inhibition [3] -2% | outcome [5] | outcome [6] | outcome [7] | outcome [8]
active: growth inhibition [4] 100%

Cc1[nH]c2ccc(-c3ccccc3)cc2c(=O)c1Br
inactive: inhibition [2] -13% | inhibition [3] 4% | outcome [5] | outcome [6] | outcome [7] | outcome [8]
active: growth inhibition [1] 97% | growth inhibition [4] 97%

O=C(NC1CC1)c1cnc(N2CCC(Cc3ccccc3)CC2)c(Cl)c1
active: growth inhibition [1] 96% | growth inhibition [4] 96%
inactive: inhibition [2] 10% | inhibition [3] -2% | outcome [5] | outcome [6] | outcome [7] | outcome [8]

CC1CCCN(c2ccc(NC(=O)c3cccs3)cc2[N+](=O)[O-])C1 (stereo not drawn)
active: growth inhibition [1] 96% | growth inhibition [4] 96%
inactive: inhibition [2] 14% | inhibition [3] -2% | outcome [5] | outcome [6] | outcome [7] | outcome [8]

CCOC(=O)c1[nH]c(-c2ccccc2)nc1NC(=S)NC1CCCCC1
inactive: growth inhibition [1] 1% | inhibition [2] 6% | inhibition [3] 1% | outcome [5] | outcome [6] | outcome [7] | outcome [8]
active: growth inhibition [4] 96%

O=C(NCCCCN1CCC(c2ccc3ccccc3c2O)CC1)c1ccc(-c2ccc(Cl)cc2)cc1
inactive: inhibition [3] -2% | outcome [5] | outcome [6] | outcome [7] | outcome [8]
active: growth inhibition [1] 99% | inhibition [2] 84% | growth inhibition [4] 101%

NC1CCN(Cc2ccc(-c3ccc(-c4nc5ccccc5[nH]4)s3)cc2)C1 (stereo not drawn)
active: growth inhibition [1] 99% | growth inhibition [4] 101%
inactive: inhibition [2] 32% | inhibition [3] -6% | outcome [5] | outcome [6] | outcome [7] | outcome [8]

Cc1cccc2[nH]c(-c3ccc(-c4cccc(CNC5CCN(C)CC5)c4)s3)nc12
active: growth inhibition [1] 73% | growth inhibition [4] 98%
inactive: inhibition [2] 21% | inhibition [3] 2% | outcome [5] | outcome [6] | outcome [7] | outcome [8]

Cc1cccc2[nH]c(-c3ccc(-c4ccc(CNCC5CCCO5)cc4)cc3)nc12 (stereo not drawn)
inactive: inhibition [2] 36% | inhibition [3] -4% | outcome [5] | outcome [6] | outcome [7] | outcome [8]
active: growth inhibition [1] 81% | growth inhibition [4] 101%

COc1ccc(-c2ccc(NC(=O)c3cccc(Cl)c3)cc2)cc1CN1CCC(O)CC1
active: growth inhibition [4] 102%
inactive: growth inhibition [1] 12% | inhibition [2] 15% | inhibition [3] -5% | outcome [5] | outcome [6] | outcome [7] | outcome [8]

C=CCc1cc(SC)ccc1Oc1ccc(N)cc1
inactive: growth inhibition [1] 2% | inhibition [2] 12% | inhibition [3] 4% | outcome [5] | outcome [6] | outcome [7] | outcome [8]
active: growth inhibition [4] 96%

CC(C)(C)CC(C)(C)c1ccc(O)c(CNC2CCCCC2)c1
active: growth inhibition [1] 99% | inhibition [2] 92% | growth inhibition [4] 98%
inactive: inhibition [3] 4% | outcome [5] | outcome [6] | outcome [7] | outcome [8]

O=C1C2=C(Nc3ccccc3SC2c2cccs2)c2ccccc21 (stereo not drawn)
active: growth inhibition [1] 93% | growth inhibition [4] 96%
inactive: inhibition [2] 8% | inhibition [3] 5% | outcome [5] | outcome [6] | outcome [7] | outcome [8]

CN(C)Cc1cccc(-c2ccc(NC(=O)c3ccc4c(=O)n(Cc5ccoc5)cnc4c3)cc2)c1
inactive: growth inhibition [1] 9% | inhibition [3] 3% | outcome [5] | outcome [6] | outcome [7] | outcome [8]
active: inhibition [2] 54% | growth inhibition [4] 98%

CCCc1cc(C(=O)N[C@@H](Cc2ccccc2)[C@H](O)CNC(C)C)c(F)c(N2CCCC2=O)c1
inactive: growth inhibition [1] 22% | inhibition [2] -2% | inhibition [3] 0% | outcome [5] | outcome [6] | outcome [7] | outcome [8]
active: growth inhibition [4] 90%

CCNc1cc(C(=O)N[C@@H](Cc2ccccc2)[C@H](O)CN[C@@H](C)c2cccc(OC)c2)cc(N2CCCC2=O)c1
active: growth inhibition [1] 65% | growth inhibition [4] 95%
inactive: inhibition [2] 5% | inhibition [3] -1% | outcome [5] | outcome [6] | outcome [7] | outcome [8]

O=C(Nc1ccc(NC2=NCCN2)cc1)c1ccc(C(=O)Nc2ccc(NC3=NCCN3)cc2)cc1
active: growth inhibition [1] 86% | growth inhibition [4] 91%
inactive: inhibition [2] 15% | inhibition [3] -8% | outcome [5] | outcome [6] | outcome [7] | outcome [8]

COc1cc(C(=O)N2CCOC(CCN3CCC(c4ccc(Cl)cc4)CC3)(c3ccc(Cl)c(Cl)c3)C2)cc(OC)c1OC (stereo not drawn)
inactive: inhibition [2] 44% | inhibition [3] 6% | outcome [5] | outcome [6] | outcome [7] | outcome [8]
active: growth inhibition [1] 80% | growth inhibition [4] 91%

CC(C)NCc1cccc(-c2cccc(-c3nc4ccc(F)cc4[nH]3)c2)c1
active: growth inhibition [1] 85% | growth inhibition [4] 101%
inactive: inhibition [2] 20% | inhibition [3] 2% | outcome [5] | outcome [6] | outcome [7] | outcome [8]

COc1cc(C(=O)Nc2ccc(-c3nc4ccccc4[nH]3)cc2)cc(OC)c1OC
inactive: growth inhibition [1] 33% | inhibition [2] 13% | inhibition [3] -8% | outcome [5] | outcome [6] | outcome [7] | outcome [8]
active: growth inhibition [4] 99%

Cc1cccc2c3c([nH]c12)C1(CCN(Cc2ccccc2)CC1)NC(C(=O)NCc1ccccc1)C3 (stereo not drawn)
active: growth inhibition [4] 81%
inactive: growth inhibition [1] 8% | inhibition [2] -4% | inhibition [3] -2% | outcome [5] | outcome [6] | outcome [7] | outcome [8]

O=C(Nc1cccc(N2CCC(NCCCn3ccnc3)CC2)c1)c1cccc(C(F)(F)F)c1
active: growth inhibition [4] 101%
inactive: growth inhibition [1] 2% | inhibition [2] 8% | inhibition [3] 3% | outcome [5] | outcome [6] | outcome [7] | outcome [8]

Oc1c(C(Nc2nc3ccccc3s2)c2ccccc2)ccc2cccnc12 (stereo not drawn)
inactive: inhibition [2] 45% | inhibition [3] -4% | outcome [5] | outcome [6] | outcome [7] | outcome [8]
active: growth inhibition [1] 83% | growth inhibition [4] 95%

Cc1ccc2c(Cc3cnc(N)nc3N)cc(C)c(N)c2n1
inactive: inhibition [2] -19% | inhibition [3] -2% | outcome [5] | outcome [6] | outcome [7] | outcome [8]
active: growth inhibition [1] 92% | growth inhibition [4] 91%

CCN(CCCN1CCCCC1)c1cc(C)nc(Nc2ccc(C)c(Cl)c2)n1
active: growth inhibition [1] 100% | growth inhibition [4] 101%
inactive: inhibition [2] 32% | inhibition [3] -7% | outcome [5] | outcome [6] | outcome [7] | outcome [8]

Cn1cncc1C(=O)Nc1cccc(-c2ccc(-c3nc4ccccc4[nH]3)cc2)c1
active: growth inhibition [4] 99%
inactive: growth inhibition [1] 11% | inhibition [2] -5% | inhibition [3] 1% | outcome [5] | outcome [6] | outcome [7] | outcome [8]

COc1ccc2nc(/C=C/c3cccc4ccc(C)nc34)[nH]c2c1
inactive: inhibition [2] 25% | inhibition [3] -1% | outcome [5] | outcome [6] | outcome [7] | outcome [8]
active: growth inhibition [1] 77% | growth inhibition [4] 98%

Cn1nccc1C(=O)NCCNCc1ccc(-c2cccc(-c3nc4ccccc4[nH]3)c2)cc1
inactive: inhibition [2] 35% | inhibition [3] 2% | outcome [5] | outcome [6] | outcome [7] | outcome [8]
active: growth inhibition [1] 87% | growth inhibition [4] 101%

C=CCOC(=O)N1CCC(CNCc2ccc(-c3cccc(-c4nc5ccccc5[nH]4)c3)cc2)C1 (stereo not drawn)
inactive: inhibition [2] 39% | inhibition [3] 2% | outcome [5] | outcome [6] | outcome [7] | outcome [8]
active: growth inhibition [1] 50% | growth inhibition [4] 100%

CN(C)c1ccc(-c2csc(C(=O)NC3CCN(Cc4ccc(C(C)(C)C)cc4)C3)c2)cc1 (stereo not drawn)
inactive: inhibition [2] 26% | inhibition [3] -1% | outcome [5] | outcome [6] | outcome [7] | outcome [8]
active: growth inhibition [1] 50% | growth inhibition [4] 99%

CCOC(=O)c1ccc(NC(=O)N[C@@H](Cc2ccccc2)C(=O)NC2CCN(Cc3ccc(OCCCN(C)C)cc3)C2)cc1 (stereo partly drawn)
active: growth inhibition [4] 91%
inactive: growth inhibition [1] 8% | inhibition [2] 5% | inhibition [3] 0% | outcome [5] | outcome [6] | outcome [7] | outcome [8]

COc1cc2c(cc1S(=O)(=O)c1ccc(NC(=O)Nc3ccc(F)cc3)cc1)CCN(C)CC2
active: growth inhibition [1] 55% | growth inhibition [4] 99%
inactive: inhibition [2] -1% | inhibition [3] -5% | outcome [5] | outcome [6] | outcome [7] | outcome [8]

O=C(Cn1c(CCc2cccc(F)c2F)cc(=O)c2ccccc21)N(CCN1CCCCC1)Cc1ccc(-c2ccc(C(F)(F)F)cc2)cc1
active: growth inhibition [1] 59% | growth inhibition [4] 101%
inactive: inhibition [2] 9% | inhibition [3] -6% | outcome [5] | outcome [6] | outcome [7] | outcome [8]

O=C(Cn1c(SCc2cccc(F)c2F)cc(=O)c2ccccc21)N(CCCn1ccnc1)Cc1ccc(-c2ccc(C(F)(F)F)cc2)cc1
active: growth inhibition [1] 99% | growth inhibition [4] 99%
inactive: inhibition [2] 21% | inhibition [3] -5% | outcome [5] | outcome [6] | outcome [7] | outcome [8]

C[C@H](Cc1ccc(OCCNC[C@H](O)c2cccc(Cl)c2)cc1)NC[C@H](O)c1ccc(Cl)c(Cl)c1
active: growth inhibition [1] 64% | inhibition [2] 69% | growth inhibition [4] 83%
inactive: inhibition [3] 4% | outcome [5] | outcome [6] | outcome [7] | outcome [8]

Oc1ccc(Nc2nc(NCc3ccccc3)c3ccccc3n2)cc1
active: growth inhibition [1] 100% | growth inhibition [4] 101%
inactive: inhibition [2] 33% | inhibition [3] 3% | outcome [5] | outcome [6] | outcome [7] | outcome [8]

Cc1cc(CN2CC[C@H](NC(=O)c3ccc(Cl)c(Cl)c3)C2)ccc1OC1CCN(C)C1 (stereo partly drawn)
active: inhibition [2] 71% | growth inhibition [4] 101%
inactive: growth inhibition [1] 24% | inhibition [3] -3% | outcome [5] | outcome [6] | outcome [7] | outcome [8]

CCC(CC)(CCC#N)CN(C[C@@H](O)[C@H](Cc1ccccc1)NC(=O)OC(C)(C)C)S(=O)(=O)c1ccc(OC)cc1
active: growth inhibition [1] 66% | growth inhibition [4] 82%
inactive: inhibition [2] -12% | inhibition [3] 0% | outcome [5] | outcome [6] | outcome [7] | outcome [8]

COC(=O)c1cccc(CN(CCC(O)(C(F)(F)F)C(F)(F)F)C(=O)CC2CCCC2)c1
inactive: inhibition [2] -1% | inhibition [3] 0% | outcome [5] | outcome [6] | outcome [7] | outcome [8]
active: growth inhibition [1] 53% | growth inhibition [4] 98%

CCOc1ccc2c(NN=Cc3ccccc3OC)cc(C)nc2c1
active: growth inhibition [1] 93% | growth inhibition [4] 99%
inactive: inhibition [2] 11% | inhibition [3] 0% | outcome [5] | outcome [6] | outcome [7] | outcome [8]

Cc1cccc2[nH]c(-c3ccc(-c4cccc(NC(=O)c5cccc(C(N)=O)c5)c4)cc3)nc12
active: growth inhibition [1] 87% | growth inhibition [4] 84%
inactive: inhibition [2] 14% | inhibition [3] -1% | outcome [5] | outcome [6] | outcome [7] | outcome [8]
